Test results published in PubChem BioAssay (EPA / NIEHS).
Active and inactive are the calls of the source. The calls were made as follows: active = hit-call score of the fitted dose curve at least 0.9, where 1 is the maximum; inactive = score below 0.9.

Assay: BSK_hDFCGF_Proliferation: Cell Proliferation Assessment in the BioMAP Diversity Plus: hDFCGF Assay (AID 2283059);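 also: curves fitted for both rise and fall of signal versus DMSO baseline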
Conditions: primary human foreskin fibroblasts
Method: BSK_hDFCGF is a cell-based, multiplexed-readout assay that uses foreskin fibroblast, a human skin primary cell, with measurements taken at 24 hours after chemical dosing in a 96-well plate.BSK_hDFCGF_Proliferation is an assay component measured in the BSK_hDFCGF assay. It measures […] related to cell proliferation using Sulforhodamine staining technology.Data from the assay component BSK_hDFCGF_Proliferation was analyzed into 1 assay endpoint. This assay endpoint, BSK_hDFCGF_Proliferation, was analyzed with bidirectional fitting relative to DMSO as the negative control and baseline of activity. Using a type of viability reporter, measures of total protein for gain or loss-of-signal activity can be used to understand the viability at the cellular-level. Furthermore, this assay endpoint can be referred to as a secondary readout, because this assay has produced multiple assay endpoints where this one serves a viability function. To generalize the intended target to other relatable targets, this assay endpoint is annotated to the cell cycle intended target family, where the subfamily is proliferation.
The levels of cell surface (or secreted, indicated by the prefix "s") biomarker endpoints were measured by ELISA. Overt cytotoxicity to cells in confluent adherent cultures (all systems other than the BT system) was assessed by measuring total protein levels using sulforhodamine B (SRB) staining in parallel cultures at the time of biomarker measurements, indicated as SRB endpoints. For proliferation assays for adherent cell types, individual cell types are cultured at sub-confluence and relative cell numbers quantified by SRB staining at time points optimized for each system (48 h: 3C and CASM3C systems; 72 h: BT and HDF3CGF systems; 96 h: SAg system). SRB was performed by staining cells with 0.1% SRB after fixation with 10% TCA and reading wells at 560 nm.Viability and proliferation of PBMC (T cells) was quantified by Alamar Blue reduction for the SAg and BT systems. For PBMC viability (referred to as PBMC Cytotoxicity within the assay endpoint names), cells were plated (75,000/well in a 96-well plate) and then chemical samples added for 1 h before addition of activators, SEB and TSST-1 (20 ng/mL final concentration each). Cells were incubated for 90 h. Then, Alamar Blue (20 uL/well) (Invitrogen, Cat DAL1100) was added for 6 h, and the plates were read with a fluorescence microplate reader at 546/580 nm (excitation/emission). For PBMC proliferation, cells were plated and activated as above but incubated for only 16 h prior to addition of Alamar Blue. Plates were read after 6 h.

| Compound | outcome | AC50 |
| --- | --- | --- |
| Cc1ccc(N(C)C)cc1 | inactive |  |
| Oc1ccc2c(c1)OC[C@@H](N1CCC(O)(c3ccc(F)cc3)CC1)[C@H]2O | inactive |  |
| CCCCc1ccc2c(n1)[C@@H](c1ccc(OC)cc1C[C@H](C)C(=O)O)[C@H](C(=O)O)[C@H]2c1ccc2c(c1)OCO2 | inactive |  |
| Cc1ccc(C)c(C)c1 | inactive |  |
| COc1cc(S(=O)(=O)O)c(C)cc1N=Nc1c(O)ccc2cc(S(=O)(=O)O)ccc12 | inactive |  |
| CN1CCCC1=O | inactive |  |
| C1CCC(SSC2CCCCC2)CC1 |  | 15.9 µM (active) |
| C[C@]12C=CC(=O)C=C1CC[C@@H]1[C@@H]2C(=O)C[C@@]2(C)[C@H]1CC[C@]2(O)C(=O)CO | inactive |  |
| CCOC(=O)CCC(=O)OCC | inactive |  |
| CCCCCCOCCO | inactive |  |
| O=[N+]([O-])C(CO)(CO)CO |  | 14.1 µM (active) |
| NS(=O)(=O)c1cc2c(cc1Cl)NCNS2(=O)=O | inactive |  |
| CC(=O)OC/C=C(\C)CCC=C(C)C |  | 0.597 µM (active) |
| CCCCCCCCCCC | inactive |  |
| CCOc1ccc2c(c1)C(C)=CC(C)(C)N2 |  | 24.3 µM (active) |
| O=c1c(O)c(-c2ccc(O)c(O)c2)oc2cc(O)cc(O)c12 |  | 11.5 µM (active) |
| OC[C@@H](O)[C@@H](O)[C@H](O)[C@H](O)CO | inactive |  |
| CC=Cc1ccc(O)c(OC)c1 |  | 24.6 µM (active) |
| COc1cc(C=O)ccc1O | inactive |  |
| CN[C@H]1CC[C@@H](c2ccc(Cl)c(Cl)c2)c2ccc(S(N)(=O)=O)cc21 |  | 10.3 µM (active) |

| Compound | outcome | AC50 |
| --- | --- | --- |
| C=CCOC(=O)c1ccccc1C(=O)OCC=C | inactive |  |
| Cc1ccccc1Cl | inactive |  |
| O=C(N[C@@H](Cc1ccccc1)[C@@H](O)C(=O)N1C[C@@H](O)[C@@H](O)C1)c1cc2cc(Cl)ccc2[nH]1 | inactive |  |
| CCOC(=O)C(C)(C)Oc1ccc(Cl)cc1 | inactive |  |
| CN1CCN(Cc2cc(-c3ccc4[nH]c(=O)oc4c3)co2)[C@@H](c2ccc(F)cc2)C1 |  | 17.6 µM (active) |
| CCCc1cc(=O)[nH]c(=S)[nH]1 | inactive |  |
| O=C(O)CCCCC(=O)O | inactive |  |
| CC1=C(/C=C/C(C)=C/C=C/C(C)=C/CO)C(C)(C)CCC1 |  | 12.4 µM (active) |
| Cc1ccc2ncccc2c1 | inactive |  |
| CC(=O)OCCOCCOCCOC(C)=O | inactive |  |
| CCCCC(CC)COC(=O)CC(C(=O)OCC(CC)CCCC)S(=O)(=O)O (stereo not given) |  | 10 µM (active) |
| c1cc(-c2ccncc2)ccn1 | inactive |  |
| Cc1cccc(C)c1O | inactive |  |
| Cc1cccc([N+](=O)[O-])c1C | inactive |  |
| O=c1[nH]cc(F)c(=O)[nH]1 |  | 9.52 µM (active) |
| Cc1oc(-c2ccccc2)nc1CCOc1cccc2c1ccn2CCC(=O)O | inactive |  |
| CC(=O)C(C)=CC1C(C)=CCCC1(C)C (stereo not given) | inactive |  |
| Nc1ccc(S(=O)(=O)c2ccc(N)cc2)cc1 | inactive |  |
| COc1ccc(S(=O)(=O)N2C(=O)[C@@](c3ccccc3OC)(N3C[C@H](O)C[C@H]3C(=O)N(C)C)c3cc(Cl)ccc32)c(OC)c1 |  | 30.5 µM (active) |
| CC(=O)Oc1ccccc1C(=O)O | inactive |  |
